PubChem BioAssay AID1053144 (Broad Institute, 2014)
Hit rate of the full screen: of about 3,400 compounds, about 160 (4.7%) were called active.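 The calls were made as follows: active = fitted curve reaches 30% activation at a concentration no higher than the top valid tested dose, luminescence rising; inconclusive = no clear call, values can overlap the other calls; inactive = signal moving opposite to the expected increase, plus the rest.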 The list is a sample of the results. Potency and affinity values are given separately.

assay: Wnt/beta-catenin signaling activators, dose response, cell-based, iPS-derived NPC, luciferase, Wnt3a, cherry-pick (AID 1053144); settings: NPC TCF/LEF luciferase reporter, Wnt3a EC25, 24 h; series mostly up to 26 µM; activation: at the top concentration;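 also: Wnt3a stimulus is conditioned medium from Wnt3a-transfected mouse L cells at 5% in well; 0% = neutral control wells and 100% = CHIR-99021 positive control wells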

activation, inactive:
Fc1ccc(-c2nc3ccccc3[nH]2)cc1 13.1%
CC(C)CSc1nnc2c(n1)[nH]c1ccccc12 3.64%
O=C(/C=C(\Nc1ccccc1)c1ccccc1)c1ccccc1 -0.624%
Cc1ccc(SCc2cn3cc(Cl)ccc3n2)cc1 7.16%
c1ccc2oc(SCc3cn4ccsc4n3)nc2c1 10.8%
O=C(CNC(=O)c1ccccc1F)c1ccccc1 0.87%
O=C(CCN1CCN(c2ccccc2)CC1)Nc1ccc(OCc2ccccc2)cc1 1.26%
Cc1ccnc(NC(=O)c2ccc(S(=O)(=O)N3CCC(C)CC3)cc2)c1 6.2%
O=C(/C=C/c1ccc(OC2CSC2)cc1)c1ccccc1 2.74%
CSc1ccc(/C=N/NC(=O)c2cc(O)cc(O)c2)cc1 15.1%
N=c1c2c(ncn1CCCO)Oc1c(ccc3ccccc13)C2c1ccccc1 (configuration not stated) -1.09%
COc1ccc(O)c(/C=N/N2CCCCC2)c1 10.5%
COc1ccccc1CCc1nnc(CCC(=O)N(C)Cc2cccc3cnccc23)o1 7.69%
Cc1ccsc1/C=N/Nc1nc2ccccc2[nH]1 13.7%
C(=N\Nc1nc2ccccc2[nH]1)/c1cccc2cccnc12 -6.2%
C=CCn1cc(/C=N/Nc2nc3ccccc3[nH]2)c2ccccc21 6.37% [at 6 µM]
Cc1nn(-c2ccccc2)c(C)c1/C=N/Nc1nc2ccccc2[nH]1 20.5%
Clc1nc2ccccc2cc1/C=N/Nc1nc2ccccc2[nH]1 6.98%
CC(/C=N/Nc1nc2ccccc2[nH]1)=C\c1ccccc1 6.18%
C(=N\Nc1nc2ccccc2[nH]1)/c1ccc2c(c1)OCCO2 8.63%
C(=N\Nc1nc2ccccc2[nH]1)/c1cccs1 6.38%
O=C(NCCc1ccccc1F)C(=O)Nc1nccs1 8.45%
CSc1ccccc1OCc1cc(C(=O)N2CCCC(C)C2)no1 (configuration not stated) 18.5%
CCCC(=O)c1ccc(N2CCC(C)CC2)c(F)c1 8.52%
COc1ccc(C(=O)Nc2nnc(SCC(=O)Nc3ccc(NC(C)=O)cc3)s2)c(OC)c1 12.3%
Cc1ccc(NC(=O)c2ccc(F)cc2)nc1 15.3%
CCOC(=O)c1cnc2c(-c3ccccc3)cnn2c1N 7.17%
Cn1c(SCc2ccc(F)cc2)nnc1-c1ccccn1 13.4%
COC(=O)c1c(-c2ccc(SC)cc2)sc2ccc(OC)cc12 7.8%
O=C(O)c1cc(N/N=C/c2ccc(N3CCOCC3)cc2)ccc1Cl -1.2%
Cc1cnc(NC(=O)c2ccccn2)s1 -0.046%
Cc1ccc(NC(=O)c2ccccn2)c(Br)c1 6.25%
COc1ccc(NC(=O)Nc2ccc3oc(C)nc3c2)cc1 13%
Fc1ccccc1-c1cc2ncccc2cn1 11.5%
COc1cccc(C(=O)COC(=O)c2cccs2)c1 11.3%
COc1ccc(C(=O)COC(=O)c2cccs2)cc1 8.71%
CCn1c(COc2ccc(OC)cc2)nc2ccccc21 11.6%
COc1ccccc1OCc1cc(C(=O)N2CCN(C)C(c3ccccc3)C2)no1 (configuration not stated) 15.3%
COc1cc(Cl)ccc1OCc1cc(C(=O)N(C)CC2CCCCO2)no1 (configuration not stated) 8.88%
Cc1ccccc1Nc1nc(N)c2ccccc2n1 3.57%
Nc1nc(Nc2ccccc2)nc2ccccc12 2.38%
CCOC(=O)c1oc2nc3c(cc2c1N)CCCC3 8.93%
O=C(CSc1nnc(C2CC2)n1C1CC1)c1ccc(Br)s1 10.4%
Oc1ccccc1-c1cc(-c2ccc(F)cc2)n[nH]1 19.7%
Cc1ccccc1-c1cc(-c2ccccc2O)n[nH]1 20.9%
COC(=O)c1cc(C)nc(Nc2nc(C(N)Cc3ccc(Cl)cc3)cs2)n1 (configuration not stated) -5.29%
Cc1ccc(NC(=O)c2csc3c2CCCC3)cc1 8.16%
CCOc1ccc(NC(=O)c2csc3c2CCCC3)cc1 12.5%
CCOc1ccc(NC(=O)c2ccc3c(c2)N(C)CCS3)cc1 1.57%
O=C(CSc1ccsc1[N+](=O)[O-])NCc1ccco1 10.5%
CC(C)Nc1ncnc2c1cnn2-c1ccccc1 3.91%
COc1ccccc1Nc1ncnc2c1cnn2-c1cccc(C)c1 6.78%
Cc1ccc(OCC(=O)Nc2ccccc2F)cc1C 9.3%
c1ccc(CNc2ncnc3c2oc2ccccc23)nc1 13.2%
c1ccc2c(c1)oc1c(NCC3CCCO3)ncnc12 (configuration not stated) 16.6%
CCOC(=O)N/N=C\c1ccccc1OC/C=C/c1ccccc1 2.48%
O=C(/C=C/Nc1cccc(O)c1)c1ccccc1 -2.82%
COc1ccc(C(=O)Nc2ccccc2C(=O)NCc2ccco2)cc1OC 1.33%
O=C(Nc1cccc([N+](=O)[O-])c1)c1ccc2c(c1)OCCO2 9.15%
CC(=O)Nc1cccc(NC(=O)c2ccc(C)c([N+](=O)[O-])c2)c1 1.38%
COc1ccc(-c2ccc(NC(=O)c3ccc(Br)o3)cc2)nn1 17%
Cc1ccc(/C(=N/Nc2ncnc3ccccc23)C(=O)O)cc1 11.8%
Cc1cccc(Nc2ncnc3ccccc23)c1 0.509%
Cc1ccc(C(=O)Nc2cc3c(oc2=O)CCCC3=O)cc1 9.54%
Cn1nnc2cc(C(=O)Nc3ccc4ccccc4c3)ccc21 16.4%
CCOc1ccc(-n2c(COc3ccc(C)cc3)nnc2SCC(N)=O)cc1 14.3%
CCOc1ccc(C2C=C(c3ccccc3)Nc3nnnn32)cc1 (configuration not stated) 2.97%
COc1ccc(C(=Cc2ccccc2[N+](=O)[O-])C(=O)O)cc1 11.6%
O=C(Nc1ccc(NC(=O)C2CC2)cn1)c1ccccc1Cl 5.17%
O=C(Nc1ccc(NC(=O)c2cccs2)cn1)c1ccccc1 5.59%
COc1cc(NC(=O)c2cccs2)ccc1NC(=O)c1ccco1 11.8%
O=C(Nc1ccc(F)cc1)c1cc(-c2ccccc2)no1 6.64%
O=C(NCC1CCCO1)c1cc(-c2ccc(Cl)cc2Cl)on1 (configuration not stated) 12.2%
Cc1cc([N+](=O)[O-])ccc1NC(=O)/C=C/c1cccs1 10.2%
COc1ccc2[nH]c3c(NCCCOC(C)C)ncnc3c2c1 13.2%
O=C(CNc1ccc2ccccc2c1)N/N=C/c1ccc(OC(=O)/C=C/c2ccco2)cc1 23.3% [at 12 µM]
CCN(C(=O)C=Cc1ccco1)c1ccccc1 4.04%
Cc1ccccc1Cn1nnc(-c2cccc(C(=O)O)c2)n1 4.93%
COc1ccc(S(=O)(=O)n2ccc(-c3cnc(-c4ccccc4)s3)n2)cc1 4.09%
Cc1cccc(Nc2nc(-c3ccc(F)c(C)c3)cs2)n1 4.46%
CC1CCCCN1C(=O)c1cc(-c2ccc3c(c2)OCO3)on1 (configuration not stated) 9.54%
Oc1oc(-c2ccc(Br)cc2)nc1/C=N/c1ccccn1 8.38%
Cc1cccc(N2CC(C(=O)NC3CCCCCC3)CC2=O)c1C (configuration not stated) -1.43%
CCCC(=O)Nc1nc2ccc(OCC)cc2s1 16.3%
COCC(=O)Nc1nc2ccc(C)cc2s1 6.09%
CCC(=O)Nc1nc2cc(OC)ccc2s1 13.7%
COc1ccc2sc(NC(C)=O)nc2c1 11%
Cc1ccc(-c2cn3c(=O)cc(C)[nH]c3n2)cc1 12.7%
CCN(CC)S(=O)(=O)c1ccc(NS(=O)(=O)c2cccc(C)c2)cc1 9.12%
Cc1ccc(/C=N/Nc2ncnc3nc[nH]c23)cc1 12.2%
Cc1cccc(N2CCN(C(=O)CCCOc3ccccc3)CC2)c1C 6.59%
CCN1C(=O)CCN(C2CCCC2)c2nc(Nc3ccc(C(=O)NC4CCN(C)CC4)cc3OC)ncc21 4.88%
CC(=O)Nc1ccc(C(=O)COC(=O)C2CC2C)c(F)c1 (configuration not stated) 3.26%
Fc1ccc(-c2ccc3c(n2)CCCN3Cc2ccccn2)cc1 9.57%
O=C(NC(=O)c1ccccc1)Nc1ccccc1O 4.25%
O=C(Nc1ccccc1N1CCN(c2ccccc2)CC1)c1ccccc1 -3.36%
Oc1[nH]c2ccccc2c1C=Nc1ccc2c(c1)OCO2 14.2%
COc1ccccc1C(=O)N(C)c1nnc(-c2ccccc2)s1 17.6%
CCOc1cccc(C(=O)Nc2ccc3c(c2)OCCO3)c1 5.21%
c1ccc2oc(-c3ccn[nH]3)cc2c1 10.9%
CCNc1nc(-c2cc3ccccc3o2)cs1 2.6%
Oc1ccc(Cl)cc1CNc1nccs1 10.9%
CN(C)c1ccc(/C=N/NC(=O)c2ccn(C)n2)cc1 13.3%
O=C(NCCc1cccs1)C1CC(c2ccccc2[N+](=O)[O-])=NO1 (configuration not stated) 9.24%
Clc1ccccc1CSc1nc2ccncc2[nH]1 8.37%
c1ccc(-c2ccc(-c3ccccn3)s2)nc1 13.1%
CC(=O)Nc1ccc2nc(-c3ccccn3)[nH]c2c1 3.19%
NC(=O)c1ccccc1OCc1nc2ccccc2s1 8.49%
Cc1ccc(NC(=O)c2cc3c(s2)CCCC3)cc1 16.9%
COc1ccc2cc(-c3ccccc3)ncc2c1 11.6%
COc1ccc(-c2cc(-c3ccc(OC)cc3)[nH]n2)cc1 3.32%
Cc1ccc(C)c(NC(=O)c2cc3ccccn3n2)c1 10.6%
O=C(Nc1ccc(Br)cc1)c1cc2ccccn2n1 9.98%
Clc1ccc(-n2nnc(-c3cccnc3)n2)cc1Cl 9.11%
O=C(Nc1ccc(F)cc1F)c1csc(-c2cccs2)n1 8.48%
Cc1nc([N+](=O)[O-])cn1CC(O)c1ccc(Cl)cc1 (configuration not stated) 0.757%
Nc1c(C(=O)c2ccccc2)oc2ccc(Br)cc12 5.38%
COc1ccc(C(=O)c2oc3ccc(OC)cc3c2N)cc1 9.38%
COc1ccc(C(=O)Nc2ccc3c(c2)nc2n3CCSC2)cc1 12.5%
Cc1ccc2cc(C#N)c(SCC(=O)N3CCCC3)nc2c1 8.83%
NC(=O)C(=O)N/N=C1\CCc2ccccc21 10.6%
CC(=O)Nc1cccc(NC(=O)CCCC(=O)O)c1 -0.366%
O=C(CC(=O)c1ccccc1)Nc1ccccc1 12.6%
CC(C)c1ccc(Nc2nnc(SCC(=O)NCC3CCCO3)s2)cc1 (configuration not stated) 16.7%
CCCc1cc(C(=O)Nc2cccc(Cl)c2)no1 5.04%
CCCc1cc(C(=O)Nc2cccnc2)no1 10.9%
O=C(Nc1ccc(N2CCCCC2)cc1)c1cncc(Br)c1 15.3%
